Measurements published in PubChem BioAssay (NCI).
Compounds without any hit were thinned out: in the full panel of roughly 79,000, 15% have a hit. No stated cut-off is given here; in the data, active means growth inhibition above about 70%; inactive means the rest.

Assays:
[1] = NCI Yeast Anticancer Drug Screen. Data for the rad50 strain (AID 155);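 further: 0% = growth of vehicle-only cultures of the same strain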; details: S. cerevisiae rad50 strain growth inhibition; at 50.0 µM; stronger effect = higher value
Procedure, shortened: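 Relative growth inhibition (compound vs vehicle) was measured in yeast with a defined repair-gene alteration.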

[2] = NCI Yeast Anticancer Drug Screen. Data for the mec2-1 strain (AID 157); details: S. cerevisiae mec2-1 strain, at 50.0 µM, stronger effect = higher value
Procedure, shortened: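 Test agents were screened against the mec2-1 yeast strain, with defined DNA repair or cell cycle alteration. Growth was scored as inhibition against vehicle-only controls.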

[3] = NCI Yeast Anticancer Drug Screen. Data for the sgs1 mgt1 strain (AID 161);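 further: 0% = growth of cultures given vehicle only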; details: S. cerevisiae sgs1 mgt1 strain, at 50.0 µM, stronger effect = higher value
Procedure, shortened: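 Inhibition of yeast growth, normalised to vehicle-treated controls, is reported for a strain bearing genetic alterations in DNA damage repair.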

[4] = NCI Yeast Anticancer Drug Screen. Data for the cln2 rad14 strain (AID 165);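 further: 0% = growth equal to vehicle treated cultures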; details: S. cerevisiae cln2 rad14 strain, at 50.0 µM, stronger effect = higher value
Procedure, shortened: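 Growth of compound-exposed yeast (cln2 rad14 genotype) measured and expressed as inhibition relative to vehicle.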

[5] = NCI Yeast Anticancer Drug Screen. Data for the bub3 strain (AID 167); details: S. cerevisiae bub3 mutant strain, at 50.0 µM, stronger effect = higher value
Procedure, shortened: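 Screening used yeast with an engineered genetic alteration affecting cell cycle control. Compound-exposed cultures were compared with vehicle cultures, and reduced growth was taken as inhibition.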

[6] = NCI Yeast Anticancer Drug Screen. Data for the mlh1 rad18 strain (AID 175); details: S. cerevisiae mlh1 rad18 strain growth inhibition; at 50.0 µM; stronger effect = higher value
Procedure, shortened: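 In this whole-cell yeast screen, a strain with altered DNA damage repair is challenged with compound, and its growth is measured against matched vehicle-treated controls.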

Measured: growth inhibition

CC[C@@H](C)[C@H]([C@H](CC(=O)N1CCC[C@@H]1[C@@H](OC)[C@H](C)C(=O)N[C@H](Cc1ccccc1)c1nccs1)OC)N(C)C(=O)[C@H](NC(=O)[C@@H](C(C)C)N(C)C)C(C)C
inactive: [1] 6.95% | [2] -22.6% | [3] -2.2% | [4] 8.3% | [5] 20.3% | [6] 16.8%

O=C(NO)c1ccc([N+](=O)[O-])cc1
inactive: [1] 58.2% | [2] 31.1% | [3] 46.3% | [4] 7.05% | [5] 17.8% | [6] 22.2%

Cc1ccc(S(=O)(=O)Cc2c(C)cc(C)cc2C)cc1
inactive: [1] 12.3% | [2] 3.8% | [3] -2.25% | [4] -30.9% | [5] -10.6% | [6] 1.15%

COC(=O)C(N)CO (stereo not given)
inactive: [1] -40.5% | [2] -27% | [3] -39.8% | [4] 4.35% | [5] -34.8% | [6] -26.1%

CCC(CCN(C)C)(OC(C)=O)c1ccccc1 (stereo not given)
inactive: [1] 10.4% | [2] -0.55% | [3] -3% | [4] 11.7% | [5] 30.9% | [6] -15.8%

COc1csn[n+]1-c1ccc(C)cc1
inactive: [1] 7.7% | [2] 3.65% | [3] 9.45% | [4] 7.5% | [5] 14.8% | [6] 9.65%

COc1cc2c(c(OC)c1OC)C(=O)[C@H]1OC(=O)N[C@@H]21
inactive: [1] 8% | [2] 3.05% | [3] 5.2% | [4] 2.1% | [5] 12.9% | [6] -32%

O=C1C(NCCc2ccc(O)c(O)c2)=CC(=O)c2ncccc21
inactive: [1] 35.5% | [2] 34.6% | [3] 32.1% | [4] 24.1% | [5] 6.3% | [6] -5.35%

CCSCC(N)C(=O)O (stereo not given)
inactive: [1] -16.1% | [2] 2.5% | [3] 7.45% | [4] -7.25% | [5] 3.35% | [6] -9%

CC1(C)C=CC=C(C(=O)O)C=C1
inactive: [1] -23.1% | [2] -24% | [3] -34.2% | [4] -21.4% | [5] -13.7% | [6] -14.7%

CCCCC(C(O)c1ccc(C(C)C)cc1)N(CC)CC (stereo not given)
inactive: [1] 56.2% | [2] 34.1% | [3] 53.9% | [4] 9% | [5] 62.2% | [6] 38%

CCCCOC(=O)c1ccc(Cl)c(Cl)c1
inactive: [1] -1.7% | [2] -3.2% | [3] -14.9% | [4] -32.9% | [5] 3% | [6] 7.45%

COC(=O)C(Cc1nc2ccc(Cl)cc2[nH]c1=O)C(=O)C(=O)Nc1cc(C)ccc1C (stereo not given)
inactive: [1] -19.2% | [2] 4.85% | [3] -33% | [4] -35.6% | [5] -26.4% | [6] 14.5%

CCCC[Si](C)(C)CCCC
inactive: [1] -6.35% | [2] -5.95% | [3] -24.9% | [4] -11.2% | [5] -2.1% | [6] -5.3%

NC(C(=O)O)c1ccccc1 (stereo not given)
inactive: [1] -0.85% | [2] -23.4% | [3] -3.85% | [4] -1.9% | [5] -10.7% | [6] -19.5%

CC1=C(C(=O)NCc2ccccc2)C(c2ccco2)C(C(=O)NCc2ccccc2)=C(C)N1
inactive: [1] -34.5% | [2] -20.4% | [3] -37.5% | [4] -13.3% | [5] -9.9% | [6] -21.8%

CSc1cnn(-c2ccccc2)[n+]1[O-]
inactive: [1] 3.8% | [2] -1.3% | [3] -7.15% | [4] -42.5% | [5] -1.75% | [6] -0.85%

COc1ccc(C(C)=O)cc1CCCO
inactive: [1] -1.55% | [2] 5.85% | [3] 0.4% | [4] 30.6% | [5] 13% | [6] 20.6%

CCC1CN2CCc3cc(OC)c(OC)cc3C2CC1O (stereo not given)
inactive: [1] 1.3% | [2] 40.4% | [3] 20% | [4] -3.1% | [5] 44.4% | [6] 27.9%

CC1CN(c2ccccc2)NC1=O (stereo not given)
inactive: [1] 0.4% | [2] -32.7% | [3] 0.05% | [4] 27.1% | [5] -19.6% | [6] -7.55%
